{"source": "PubChem BioAssay (NCATS)", "note": "Results filed as inconclusive are left out. The source made the active and inactive calls. Calls follow the shape of the dose curve; as a rule, active = well fitted cell-killing curve with a large enough effect; inconclusive = small, poorly fitted or top-dose-only effect, or effect the other way; inactive = no such curve, though single readings can be large or run the other way. Potency is read from the fitted curve at half-maximal effect.", "data": [{"test": "Quantitative High-Throughput drug screen in 47 multiple myeloma cell lines against the NCATS MIPE library collection: L363_DSMZ cell viability assay (AID 1918984); also: nearly all actives have a fitted effect of over 40% in size", "conditions": "L363 myeloma viability, CellTiter-Glo ATP luminescence, 48 h; series mostly up to 45.8 µM; viability (% of control): at the top concentration", "excerpt": "PI: Beverly A. Mock Ph.D.\nLaboratory of Cancer Biology and Genetics,\nCenter for Cancer Research, National Cancer Institute,\nNational Institute of Health, Bethesda, Maryland\nDrug resistance and disease progression are common in multiple myeloma (MM) patients, underscoring the need for new therapeutic combinations. […] We hypothesized that effective combinations would reduce MYC expression and enhance p16 activity. […] These preclinical data identify potentially useful drug combinations for evaluation in drug-resistant MM and reveal potential mechanisms of combined drug sensitivity.\nDescribed herein is the primary MIPE qHTS used to cherrypick compounds. Validated compounds were then further tested for potential synergistic activiy.\n[1] Peat TJ, Gaikwad SM, Dubois W, Gyabaah-Kessie N, Zhang S, Gorjifard S, Phyo Z, Andres M, Hughitt VK, Simpson RM, Miller MA, Girvin AT, Taylor A, Williams D, D'Antonio N, Zhang Y, Rajagopalan A, Flietner E, Wilson K, Zhang X, Shinn P, Klumpp-Thomas C, McKnight C, Itkin Z, Chen L, Kazandijian D, Zhang J, Michalowski AM, Simmons JK, Keats J, Thomas CJ, Mock BA. Drug combinations identified by high-throughput screening promote cell cycle transition and upregulate Smad pathways in myeloma. Cancer Lett. 2023 Aug 1;568:216284. doi: 10.1016/j.canlet.2023.216284. Epub 2023 Jun 24. PMID: 37356470; PMCID: PMC10408729.\nSEQUENCE No. (e.g., 1, 2, 3, etc.); […] (e.g., Cells, Incubation, Reagent, etc.); VALUE and DESCRIPTION.\n1; Cells; 5 uL; white, solid bottom 1536-well Greiner assay plate.\n2; Compounds; 23 nL; Kalypsis pin tool (Wako USA) equipped with a 1536-well pin head to transfer to the assay plates.\n3; Incubation; 48 hours; 37C incubation.\n4; Reagent;5uL; CellTiter Glo (Promega).\n5; Detector; 425V; Luminescence; Viewlux PerkinElmer.\nNOTES (numbers refer to Sequence numbers above)\n1. The cell-based screening methods employed in this study were like those previously published. Briefly, the corresponding myeloma cell lines were screened in 1,536-well plates with 500 cells, 5-uL per well for inhibition of cell viability (assessed by measuring ATP levels with CellTiterGlo).\n2. NCATS MIPE 4.0 library of approved and investigational drugs were added using the Kalypsis pin tool. Wells treated with DMSO only for 100% viability and media only for 0% viability were used as controls.\n3. The assay plates were covered and incubated for 48 hours in a 37C, 5% CO2 incubator with controlled humidity.\n4. After 48 hours, CellTilter-GloTM luminescent substrate mix (Promega) reagent was added to the assay plate and plates we incubated for 5 min at room temperature.\n5. Signal was measured as median relative luminescence units on a ViewLux (PerkinElmer) multiplate reader.\n[1] Heske CM, Davis MI, Baumgart JT, Wilson K, Gormally MV, Chen L, Zhang X, Ceribelli M, Duveau DY, Guha R, Ferrer M, Arnaldez FI, Ji J, Tran HL, Zhang Y, Mendoza A, Helman LJ, Thomas CJ. Matrix Screen Identifies Synergistic Combination of PARP Inhibitors and Nicotinamide Phosphoribosyltransferase (NAMPT) Inhibitors in Ewing Sarcoma. Clin Cancer Res. 2017 Dec 1;23(23):7301-7311. doi: 10.1158/1078-0432.CCR-17-1121. Epub 2017 Sep 12. PMID: 28899971; PMCID: PMC6636827.", "values": [{"smiles": "CCC(=O)OC1CCC2C3CCC4=CC(=O)CC[C@@]4(C)C3CC[C@]12C", "note": "(stereo not given in full)", "viability (% of control)": "97% (inactive)"}, {"smiles": "COc1cc2cc(c1Cl)N(C)C(=O)C[C@H](OC(=O)C(C)C)[C@]1(C)O[C@H]1[C@H](C)[C@@H]1C[C@@](O)(NC(=O)O1)[C@H](OC)C=CC=C(C)C2", "viability (% of control)": "7.4% (inactive)"}, {"smiles": "COC1=C[C@@H]2[C@@H]3Cc4ccc(OC)c(O)c4[C@]2(CCN3C)CC1=O", "Potency": "2960 nM (active)"}, {"smiles": "C[C@H]([C@H](O)CCC(C)(C)O)[C@H]1CC[C@@]2(O)C3=CC(=O)[C@@H]4C[C@@H](O)[C@@H](O)C[C@]4(C)[C@@H]3CC[C@]12C", "viability (% of control)": "107% (inactive)"}, {"smiles": "CC[C@@H]1[C@@H](C)O[C@@](O)([C@@H](C)[C@H](O)[C@H](C)[C@H]2OC(=O)C=CC=C[C@@H](C)[C@@H]([C@@H](C)[C@@H](O)[C@H](C)[C@@]3(O)C[C@H](O[C@H]4C[C@H](O)[C@H](O)[C@H](C)O4)[C@H](CC)[C@@H](C)O3)OC(=O)C=CC=C[C@@H]2C)C[C@H]1O[C@H]1C[C@H](O)[C@H](O)[C@H](C)O1", "Potency": "372 nM (active)"}, {"smiles": "Cc1[nH]nc2ccc(-c3cncc(OC[C@@H](N)Cc4c[nH]c5ccccc45)c3)cc12", "viability (% of control)": "89% (inactive)"}, {"smiles": "CC(C)(O)C=CC(=O)[C@](C)(O)[C@H]1[C@H](O)C[C@]2(C)[C@@H]3CC=C4[C@@H](C=C(O)C(=O)C4(C)C)[C@]3(C)C(=O)C[C@@]12C", "Potency": "20.9 nM (active)"}, {"smiles": "Oc1ccc2c3c1O[C@H]1c4[nH]c5c(c4C[C@@]4(O)[C@@H](C2)N(CC2CC2)CC[C@]314)C[C@@]1(O)[C@H]2Cc3ccc(O)c4c3[C@@]1(CCN2CC1CC1)[C@H]5O4", "viability (% of control)": "119% (inactive)"}, {"smiles": "CN1CCN(c2ccc([N+](=O)[O-])c3no[n+]([O-])c23)CC1", "Potency": "8330 nM (active)"}, {"smiles": "CC(C)[C@]12O[C@@H]1[C@@H]1O[C@]13[C@]1(O[C@H]1C[C@@H]1C4=C(CC[C@@]13C)C(=O)OC4)[C@H]2O", "viability (% of control)": "2.34% (inactive)"}, {"smiles": "Cc1ccccc1-n1c(Cn2ncc3c(N)ncnc32)nc2cccc(C)c2c1=O", "Potency": "74.3 nM (active)"}, {"smiles": "COc1ccc(C(=O)c2c(C)n(CCN3CCOCC3)c3cc(I)ccc23)cc1", "Potency": "8330 nM (active)"}, {"smiles": "C[C@@H]1O[C@@H](O[C@@H]2C=C3CC[C@@H]4[C@@H](CC[C@]5(C)[C@H](c6ccc(=O)oc6)CC[C@@]45O)[C@@]3(C)CC2)[C@H](O)[C@H](O)[C@H]1O", "Potency": "8.3 nM (active)"}, {"smiles": "C[C@H]1CCCC=CC2C[C@H](O)C[C@@H]2[C@H](O)C=CC(=O)O1", "note": "(stereo not given in full)", "viability (% of control)": "3.8% (inactive)"}, {"smiles": "O=C(Nc1ccncc1)C(=O)c1cn(Cc2ccc(Cl)cc2)c2ccccc12", "Potency": "13.2 nM (active)"}, {"smiles": "CC1=C(O)C(=O)C=C2C1=CC=C1[C@@]2(C)CC[C@@]2(C)[C@@H]3C[C@](C)(C(=O)O)CC[C@]3(C)CC[C@]12C", "Potency": "662 nM (active)"}, {"smiles": "CC(C)N[C@@H]1CCn2c(=O)[nH]c3cccc(c32)[C@@H]1O", "Potency": "3320 nM (active)"}, {"smiles": "N=c1c2c(-c3ccccc3)c(-c3ccccc3)n(Cc3ccccc3)c2ncn1C1CCC(O)CC1", "note": "(stereo not given)", "Potency": "5260 nM (active)"}, {"smiles": "COc1ccc2c(c[n+](C)c3c4cc5c(cc4ccc23)OCO5)c1OC", "Potency": "4180 nM (active)"}, {"smiles": "C[C@]12CC[C@H]3[C@@H](CCC4=CC(=O)CC[C@@]43C)[C@H]1CC[C@H]2OC(=O)CCC1CCCC1", "viability (% of control)": "86.7% (inactive)"}, {"smiles": "CC1(N2CCC(n3c([C@@H]4CCCNC4)nc4ccccc43)CC2)CCCCCCC1", "Potency": "6620 nM (active)"}, {"smiles": "CO[C@H]1CCC(O[C@H]2C[C@H]([C@]3(C)CC[C@]4(C[C@H](O)[C@@H](C)[C@@H]([C@@H](C)C=C(C)C(=O)[C@H](C)C[C@H](C)C(=O)O)O4)O3)O[C@]3(O[C@@H]([C@H]4O[C@@](O)(CO)[C@H](C)C[C@H]4C)C[C@H]3C)[C@H]2C)O[C@H]1C", "note": "(stereo not given in full)", "Potency": "148 nM (active)"}, {"smiles": "C1=C2CCCN[C@H]2[C@@H]2C[C@H]1[C@@H]1CCCCN1C2", "viability (% of control)": "116% (inactive)"}, {"smiles": "NC1=NC(=O)N2CC12", "note": "(stereo not given)", "Potency": "9350 nM (active)"}, {"smiles": "CN1[C@H]2CC(O)C[C@H]1[C@H]1O[C@H]12", "note": "(stereo not given in full)", "viability (% of control)": "102% (inactive)"}, {"smiles": "COc1ccc2c(c1)CN(C)CC2c1ccc(Cl)c(Cl)c1", "note": "(stereo not given)", "Potency": "13200 nM (active)"}, {"smiles": "C[C@@H]1CC[C@H]2[C@@H](C)C(=O)O[C@@H]3O[C@@]4(C)CC[C@H]1[C@]32OO4", "viability (% of control)": "112% (inactive)"}, {"smiles": "Cc1c(C(=O)c2cccc3ccccc23)c2cccc3c2n1[C@H](CN1CCOCC1)CO3", "Potency": "3720 nM (active)"}, {"smiles": "C[C@]12COC(=O)C[C@@H]1CC[C@@H]1[C@H]2CC[C@@]2(C)[C@H]1CC[C@]2(C)O", "viability (% of control)": "102% (inactive)"}, {"smiles": "CSCC[C@@H](NC(=O)[C@@H](Cc1ccccc1)NC(=O)CNC(=O)CNC(=O)[C@@H](N)Cc1ccc(O)cc1)C(=O)O", "viability (% of control)": "157% (inactive)"}, {"smiles": "O=C1C=CC[C@@H]2[C@H]3CCCN4CCC[C@@H](CN12)[C@@H]34", "viability (% of control)": "98% (inactive)"}, {"smiles": "COC[C@H]1OC(=O)c2coc3c2[C@@]1(C)C1=C(C3=O)[C@@H]2CC[C@H](O)[C@@]2(C)C[C@@H]1OC(C)=O", "Potency": "2350 nM (active)"}, {"smiles": "O=C(N[C@@H](COc1ccc2[nH]c(=O)[nH]c2c1)c1ccccc1)c1cccn(Cc2ccc(F)c(F)c2)c1=O", "Potency": "18700 nM (active)"}, {"smiles": "CCN1CCN(C(=O)Cc2ccc(Nc3ncc(F)c(Nc4ccc(C(=O)Nc5ccccc5Cl)cc4)n3)cc2)CC1", "Potency": "1870 nM (active)"}, {"smiles": "CCOP(=O)(OCC)C(C)NC(=O)N(CCCl)N=O", "note": "(stereo not given)", "viability (% of control)": "115% (inactive)"}, {"smiles": "CC[C@@]1(O)C(=O)OCc2c1cc1n(c2=O)Cc2cc3ccccc3nc2-1", "Potency": "296 nM (active)"}, {"smiles": "Cc1c(C(=O)Nc2cccc(C(F)(F)F)c2)cc(-c2ccccc2)n1CCCN1CCOCC1", "Potency": "5900 nM (active)"}, {"smiles": "c1ccc(CCCN2CCN(CCOC(c3ccccc3)c3ccccc3)CC2)cc1", "viability (% of control)": "76.6% (inactive)"}, {"smiles": "O=C(O)CNC(=O)c1c(O)c2ccccc2n(Cc2ccccc2)c1=O", "viability (% of control)": "102% (inactive)"}, {"smiles": "CC(=CCCC1=CCC(C2=CC(=O)OC2O)OC1O)CCC1=C(C)CCCC1(C)C", "note": "(stereo not given)", "Potency": "2350 nM (active)"}]}]}
